# PPC-1+TRAIL kill – compounds killing PPC-1 cancer cells with TRAIL present, primary screen, TRAIL potentiator project, ATPLite luminescence, uHTS; PPC-1 cells + TRAIL, ATPLite viability luminescence; cell killing (% activity), % at 4 µM or 5 µM; 0.41% of 220,000 active;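 active = cell killing above 50% in the first pass at 4 µM, then a duplicate retest at 5 µM averaging 50% or more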;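 also: plate controls were cells with TRAIL plus DMSO for no effect and medium-only wells lacking cells for full effect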
# TRAIL sens C8 – viability loss with TRAIL in NB7+C8 cells, primary screen, TRAIL sensitizer project, cell-based, ATPlite luminescence. 1% of 360,000 active. inhibition (viability loss, TRAIL sensitization), % at 10 µM;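 active = compounds causing at least 50% loss of cell viability in the single-dose screen, relative to plate controls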
# STAT3 blocker – IL-6 driven STAT3 reporter inhibitors, primary screen, U3A cells, luciferase, luminescence, MLSCN library | IL-6 STAT3-luciferase reporter; host cell line lacks STAT1 | inhibition, % at 5.5 µM | 0.89% of 190,000 active | AID 862, 2007;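 active = inhibition above the mean inhibition across all screened compounds plus 3 SD, cut at about 44% in these data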;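 also: 0% = DMSO only wells and 100% = 100 µM nifuroxazide control wells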
# STAT1 inh-1 – STAT1 signaling inhibitors, primary screen, cell-based, HTS, luciferase reporter | inhibition, % at 5.5 µM | 0.35% of 200,000 active | NIH 3T3 STAT1-luciferase reporter, IFN-gamma, luminescence | AID 920, 2007;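 active = inhibition above a set limit, the mean inhibition across all tested compounds plus 3 SD, cut at about 34% in these data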;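 also: 0% = IFN-gamma with DMSO and 100% = IFN-gamma with 300 µM nifuroxazide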
# Platelet DG rel – inhibitors of platelet dense granule secretion, primary screen, cell-based, MLPCN, human platelets; inhibition, %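 (compounds screened at 7.5 µM in platelet-rich plasma)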; 0.22% of 300,000 active; human platelet-rich plasma, SFLLRN dense granule ATP release, luminescence; AID 1663, 2009;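 active = mean replicate score, as percent of positive control, at or above 50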
# STAT1 inh-2 – STAT1 signaling inhibitors, confirmation, cell-based, HTS, luciferase reporter; shares compounds with STAT1 inh-1; inhibition, % at 5.5 µM; 55% of 200 active; AID 1263, 2008; NIH 3T3 STAT1-luciferase reporter, IFN-gamma, luminescence;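 active = triplicate mean inhibition exceeding the hit cutoff computed for the primary STAT1 screen, cut at about 35% in these data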;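 also: 0% = DMSO with IFN-gamma and 100% = 300 µM nifuroxazide with IFN-gamma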
# NFkB inh – NF-kB reporter inhibitors, TNF-alpha stimulated, counter-screen for STAT1 inhibitor project, cell-based, HEK293T, luciferase luminescence; shares compounds with STAT1 inh-1; TNF-alpha induced; inhibition, % at 5.7 µM; 30% of 200 active; AID 1303, 2008;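 active = inhibition above the mean of solvent-only control wells plus 3 SD of those wells, cut at about 15% in these data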;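 also: 0% = DMSO with TNF-alpha and 100% = MG-132 control with TNF-alpha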
# STAT3 inh 2 – STAT3 reporter inhibition by STAT1 hits, counter-screen for STAT1 inhibitor project, U3A cells, luciferase, luminescence, triplicate | inhibition, % at 5.7 µM | shares compounds with STAT1 inh-1 | IL-6 STAT3 luciferase reporter; cells lacking STAT1 | AID 1310, 2008 | 20% of 200 active;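 active = inhibition above the mean of solvent-only control wells plus 3 SD, set per campaign, cut at about 25% in these data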;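 also: 0% = IL-6 plus DMSO and 100% = IL-6 plus nifuroxazide control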
# * hit, by the source's call; x = not tested or not shown. Compounds with a hit are over-represented: about 1.6% of the library has one in this group of screens.
SMILES,PPC-1+TRAIL kill,TRAIL sens C8,STAT3 blocker,STAT1 inh-1,Platelet DG rel,STAT1 inh-2,NFkB inh,STAT3 inh 2
CS(=O)(=O)c1ccc(S(=O)(=O)N2CCN(C(=O)C(O)c3ccccc3)CC2)cc1 (centres undefined),x,3,x,x,x,x,x,x
COc1ccc(N/N=C(\C#N)C(=N)SCc2ccccc2)cc1,1,-2,8,37*,-2,24,59*,-15
O=C(c1ccc(Cl)cc1)N1CCN(c2ccnc3cc(Cl)ccc23)CC1,25,-5,14,48*,-6,47*,11,-6
COc1ccc(CCNc2ncnc3cc(OC)c(OC)cc23)cc1OC,19,0,22,35*,4,36*,8,25
COc1ccc(/C=N/Nc2ccc(C(=O)O)cc2)cc1Br,6,1,42,61*,68*,-56,49*,-137
COc1ccc(CN2CCNC(=O)C2CC(=O)NCc2csc(C)n2)c(F)c1 (centres undefined),x,-29,x,x,-8,x,x,x
Cc1ccc2[nH]c3c(N4CCN(Cc5ccccc5)CC4)ncnc3c2c1,15,40,30,36*,1,40*,9,16
CC(C)CNC(=O)COC(=O)c1c2c(nc3ccccc13)/C(=C/c1cccs1)CC2,20,12,5,38*,-1,21,-14,10
COc1ccc(CNc2ncnc3cc(Cl)ccc23)cc1OC,2,26,4,41*,-3,35*,12,-16
Cc1ccc(-c2csc3ncnc(Sc4nnc(CN5CCCCCC5=O)o4)c23)cc1,-7,14,27,44*,-14,56*,12,21
CCCCNC(=O)C(NC(=O)c1cccc2ccccc12)C(=O)c1ccccc1 (centres undefined),x,9,x,x,x,x,x,x
Cc1cc(C(=O)COC(=O)CNC(=O)c2ccccc2)c(C)n1CC1CCCO1 (centres undefined),9,-4,28,37*,7,-49,-3,-15
O=C(Nc1nncs1)C1COc2ccccc2O1 (centres undefined),12,2,-9,-9,2,x,x,x
CCOC(=O)C(=CNc1cc(C)nn1-c1ccc(Cl)cc1)C(=O)OCC,4,7,2,59*,4,55*,17*,1
COc1ccccc1CNc1ncnc2cc(Cl)ccc12,12,21,-8,42*,3,38*,11,-15
NC(c1csc(Nc2ccc(C(F)(F)F)cn2)n1)C1CCCCC1 (centres undefined),x,29,x,x,x,x,x,x
CCOC(=O)/C(=C/C=C1\Sc2cc(C)c(C)cc2N1CC)C(C)=O,8,-3,22,40*,1,40*,-1,27*
CC(C)(C)C(=O)Nc1ccc(-c2nc3ccccc3c(=O)o2)cc1,41,59*,26,41*,12,-13,11,2
CCOc1nc(-c2ccc(OC)cc2)ccc1-c1noc(-c2ccncc2)n1,-21,-3,x,x,x,x,x,x
CCN(CC)CCOC(=O)/C=C/c1ccccc1,16,1,x,x,2,x,x,x
N#Cc1c(N)n(CCNC(=O)c2ccc(Cl)cc2)c2nc3ccccc3nc12,2,-5,28,-2,-2,x,x,x
COc1cc(OC)cc(-c2noc(-c3csc([C@H]4C[C@H](O)[C@@H](CO)O4)n3)n2)c1,x,22,x,x,x,x,x,x
Cn1c(-c2ccccc2)c(C(=O)CCl)c2ccccc21,21,92*,9,37*,2,36*,40*,7
CC1(C)CC(=O)C=C(c2ccc(-c3ccc(OC(F)(F)F)cc3)cc2)C1=O,x,20,x,x,x,x,x,x
COc1ccc(CN2CCC2(C)C(=O)Nc2cnc3ccccc3c2)c2ccccc12 (centres undefined),x,12,x,x,x,x,x,x
SMILES,PPC-1+TRAIL kill,TRAIL sens C8,STAT3 blocker,STAT1 inh-1,Platelet DG rel,STAT1 inh-2,NFkB inh,STAT3 inh 2
CCOC(=O)N1CCN(C(=O)c2ccc(CSc3ccc(Cl)cc3)cc2)CC1,13,16,18,38*,-2,39*,10,24
C=CCOC(=O)C1=C[C@H](c2ccc(Br)cc2)[C@@H](CCCO)[C@H](OCC)O1,7,12,x,38*,5,21,-7,0
O=C(NCc1ccccc1Cl)c1csc([C@@H]2C[C@H](O)[C@@H](CO)O2)n1,x,-7,x,x,x,x,x,x
CCOC(=O)c1sc(N(Cc2ccccc2)C(=O)COC(=O)c2ccc(O)cc2)nc1C,16,11,5,58*,-2,59*,57*,8
O=C(CSc1nc2ccccc2c(=O)[nH]1)c1ccc(O)cc1O,-2,-2,3,64*,-3,43*,6,0
O=C(Nc1ccc(F)c(Cl)c1)c1ccccc1,x,13,x,x,x,x,x,x
CCOC(=O)C1CCCN(C(=O)c2cc(C)oc2C)CC1 (centres undefined),x,-9,x,x,x,x,x,x
CN(C(=O)CSc1nc2ccc(Cl)cc2[nH]1)C1CCS(=O)(=O)C1 (centres undefined),x,-10,x,x,x,x,x,x
CCOC(=O)N(C)C[C@H]1OCc2cnnn2CCCC(=O)N([C@H](C)CO)C[C@H]1C,x,-7,x,x,x,x,x,x
CCn1c(O)c(/C=N/NC(=O)c2ccncc2)c(=O)n(CC)c1=S,20,-3,8,61*,-1,60*,1,-46
Cc1ccc(-c2cc(C(F)F)nc(S(C)(=O)=O)n2)cc1,26,1,12,33,10,29,-25,-7
CC(C)C(=O)Nc1ccc(-c2nc3ccccc3c(=O)o2)cc1,31,48,21,38*,2,19,14,2
CC(=O)Nc1cccc(OCC(O)Cn2c(C)nc3ccccc32)c1 (centres undefined),16,4,15,5,1,x,x,x
Fc1cccc(Cc2c(-c3cccc(Cl)c3)nc3ccc(Cl)cn23)c1,x,-3,x,x,x,x,x,x
Cc1ccc(S(=O)(=O)N(C)C[C@@H]2OCc3cnnn3CCCC(=O)N([C@H](C)CO)C[C@@H]2C)cc1,x,-1,x,x,x,x,x,x
c1ccc(CN2CCN(c3ncnc4c3[nH]c3ccccc34)CC2)cc1,17,42,8,41*,-25,48*,22*,16
COc1cccc(N2CCN(c3ncnc4c3[nH]c3ccccc34)CC2C)c1 (centres undefined),21,x,23,35*,23,46*,25*,37*
O=C(COc1ccccc1F)Nc1c2c(nn1-c1ccccc1)CS(=O)(=O)C2,x,-8,x,x,-13,x,x,x
CCOc1ccc(-c2nnc(-c3ccc(OC)cc3)o2)cc1,15,-3,8,-8,-11,x,x,x

# Compound activity (PubChem BioAssay)
